Our source for the composite z-score and z-score values is PubChem BioAssay.

The nature of assay [1]: small molecules captured by biotinylated probe aFSTL3 – biochemical, small-molecule microarray, fluorescence 635/667, stem cell growth factor project, primary screen (AID 1064).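 Also: measures binding of the biotinylated anti-FSTL3 antibody to printed compounds.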 The settings on record: higher = more signal.
Assay [2] in a line: binders from COS7 lysate, DM2A8 probe, primary screen, torsin A project, cell lysate, small-molecule microarray, fluorescence 635/667 (AID 1065). The settings on record: higher = more signal, COS7 lysate expressing mutant human TOR1A.
The nature of assay [3]: small molecules captured by biotinylated probe aFGF2 – biochemical, small-molecule microarray, fluorescence 635/667, stem cell growth factor project, primary screen (AID 1067).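 Also: measures binding of biotinylated aFGF2 protein to printed compounds on slides; z-score merges feature fluorescence and signal-to-noise across triplicate slides.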 The following applies: higher = more signal.
Assay [4] in a line: small molecules captured by biotinylated probe aFGF10 – biochemical, small-molecule microarray, fluorescence 635/667, stem cell growth factor project, primary screen (AID 1071).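 Also: score merges 667 nm spot intensity and signal to noise from triplicate slides.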 The settings on record: higher = more signal.
In assay [5] the target is Neurogenic locus notch homolog protein 2 (Homo sapiens) (UniProt Q04721). Kind of assay: small molecules binding Notch2 protein – biochemical, small-molecule microarray, 635 nm fluorescence, stem cell growth factors, primary screen (AID 1073). The following applies: higher = more signal.
Sequence of Neurogenic locus notch homolog protein 2 (Homo sapiens) (Q04721 whole entry, looked up, canonical isoform): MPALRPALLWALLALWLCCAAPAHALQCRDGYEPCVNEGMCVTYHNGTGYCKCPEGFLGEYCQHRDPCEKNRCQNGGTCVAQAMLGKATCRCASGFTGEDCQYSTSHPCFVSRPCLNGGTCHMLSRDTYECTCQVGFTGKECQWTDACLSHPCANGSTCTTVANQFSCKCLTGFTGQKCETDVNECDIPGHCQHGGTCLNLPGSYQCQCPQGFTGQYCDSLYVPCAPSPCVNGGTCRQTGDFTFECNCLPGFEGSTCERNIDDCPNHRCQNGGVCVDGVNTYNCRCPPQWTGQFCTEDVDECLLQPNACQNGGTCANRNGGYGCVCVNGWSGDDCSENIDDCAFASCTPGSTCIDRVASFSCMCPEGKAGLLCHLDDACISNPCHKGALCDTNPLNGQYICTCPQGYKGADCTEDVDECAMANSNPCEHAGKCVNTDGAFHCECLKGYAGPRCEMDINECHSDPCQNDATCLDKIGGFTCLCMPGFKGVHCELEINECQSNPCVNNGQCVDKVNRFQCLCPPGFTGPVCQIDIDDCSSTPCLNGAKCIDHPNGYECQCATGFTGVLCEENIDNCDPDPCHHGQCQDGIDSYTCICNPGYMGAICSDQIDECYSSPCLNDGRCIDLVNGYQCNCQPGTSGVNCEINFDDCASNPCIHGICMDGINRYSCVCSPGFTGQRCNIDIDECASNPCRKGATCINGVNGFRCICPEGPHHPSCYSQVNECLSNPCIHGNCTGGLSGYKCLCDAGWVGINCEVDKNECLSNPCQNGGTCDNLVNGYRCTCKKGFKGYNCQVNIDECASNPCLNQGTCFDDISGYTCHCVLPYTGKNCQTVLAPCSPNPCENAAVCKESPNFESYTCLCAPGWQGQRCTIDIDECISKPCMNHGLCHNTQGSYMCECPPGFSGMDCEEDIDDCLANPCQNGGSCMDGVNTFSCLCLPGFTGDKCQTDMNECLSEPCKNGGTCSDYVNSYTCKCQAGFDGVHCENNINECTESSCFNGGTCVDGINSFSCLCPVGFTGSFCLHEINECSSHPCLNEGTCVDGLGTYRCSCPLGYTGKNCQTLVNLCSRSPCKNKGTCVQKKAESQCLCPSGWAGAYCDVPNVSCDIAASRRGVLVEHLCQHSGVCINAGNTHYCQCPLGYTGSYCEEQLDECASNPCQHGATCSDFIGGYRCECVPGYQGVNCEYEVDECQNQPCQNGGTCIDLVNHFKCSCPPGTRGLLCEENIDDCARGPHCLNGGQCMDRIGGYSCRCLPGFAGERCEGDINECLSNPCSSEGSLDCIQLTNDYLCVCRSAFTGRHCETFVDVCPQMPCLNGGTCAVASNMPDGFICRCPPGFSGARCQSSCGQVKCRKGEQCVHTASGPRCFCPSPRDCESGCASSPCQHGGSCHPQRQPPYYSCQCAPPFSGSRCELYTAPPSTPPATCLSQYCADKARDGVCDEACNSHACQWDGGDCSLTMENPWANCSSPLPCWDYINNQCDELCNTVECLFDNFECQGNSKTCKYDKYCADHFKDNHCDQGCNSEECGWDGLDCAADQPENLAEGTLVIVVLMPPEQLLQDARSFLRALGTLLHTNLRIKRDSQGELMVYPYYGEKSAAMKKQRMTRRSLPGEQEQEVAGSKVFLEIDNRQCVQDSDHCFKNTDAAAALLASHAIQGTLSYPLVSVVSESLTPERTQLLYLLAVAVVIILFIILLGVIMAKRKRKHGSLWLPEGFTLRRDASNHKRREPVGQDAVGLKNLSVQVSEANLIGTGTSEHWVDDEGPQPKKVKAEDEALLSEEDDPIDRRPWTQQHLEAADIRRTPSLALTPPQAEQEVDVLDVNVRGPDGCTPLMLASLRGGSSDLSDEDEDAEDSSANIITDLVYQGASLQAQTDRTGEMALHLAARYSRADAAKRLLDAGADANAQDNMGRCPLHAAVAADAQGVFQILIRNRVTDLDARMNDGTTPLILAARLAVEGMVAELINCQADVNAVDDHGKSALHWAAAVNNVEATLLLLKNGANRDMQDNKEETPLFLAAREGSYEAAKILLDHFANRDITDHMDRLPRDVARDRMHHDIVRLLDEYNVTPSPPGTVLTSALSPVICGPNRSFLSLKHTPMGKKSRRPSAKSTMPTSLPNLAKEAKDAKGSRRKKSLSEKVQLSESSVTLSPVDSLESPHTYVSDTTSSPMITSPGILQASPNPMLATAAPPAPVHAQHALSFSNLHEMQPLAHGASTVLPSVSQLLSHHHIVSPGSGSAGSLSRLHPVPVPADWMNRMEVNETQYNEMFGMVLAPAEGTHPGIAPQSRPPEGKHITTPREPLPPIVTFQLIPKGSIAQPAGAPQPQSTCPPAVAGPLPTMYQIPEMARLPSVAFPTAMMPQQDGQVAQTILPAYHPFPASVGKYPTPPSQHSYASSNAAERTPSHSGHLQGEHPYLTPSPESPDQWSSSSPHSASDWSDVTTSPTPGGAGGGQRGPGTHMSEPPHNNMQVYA
Assay [6] deals with Pro-neuregulin-1, membrane-bound isoform (Homo sapiens) (UniProt Q02297). In words: small molecules binding neuregulin-1 protein – biochemical, small-molecule microarray, fluorescence 635/667, psychiatric disease protein project, primary screen (AID 1075).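 Also: score combines 667 nm spot fluorescence with signal to noise.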 The settings on record: NRG1 binding, 635 nm fluorescence, higher = more signal.
Assay [7] relates to Neuregulin-1 EGF-like domain. Kind of assay: small molecules binding NRG1 EGF domain – biochemical, small-molecule microarray, 635 nm fluorescence, primary screen (AID 1081).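 Also: binding of the protein to compounds printed on small-molecule microarray slides.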 The following applies: higher = more signal.
Assay [8] is described as follows: FRG1 expression reporter modulators in myotubes – cell-based, C2C12 myotubes, firefly/Renilla luciferase, luminescence, FRG1 inhibition for FSHD, primary screen (AID 1084). The following applies: FRG1 promoter luciferase, higher = more signal, called active from +8 up or from −8 down.
Assay [9] can be described thus: small molecules captured by biotinylated probe aFST – biochemical, small-molecule microarray, fluorescence 635/667, stem cell growth factor project, primary screen (AID 1086).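 Also: score merges 667 nm fluorescence with signal-to-noise of each printed compound spot.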 The settings on record: higher = more signal.
The nature of assay [10]: binders of probe aHhip on microarray, primary screen, stem cell growth factor project, biochemical, small-molecule microarray, fluorescence 635/667 (AID 1087).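 Also: score merges spot fluorescence at 667nm with spot signal to noise ratio.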 The settings on record: higher = more signal.
Assay [11] has as its system PRMT1 (protein arginine N-methyltransferase 1). Kind of assay: small molecules binding arginine methyltransferase PRMT1 – biochemical, small-molecule microarray, 635 nm fluorescence, primary screen (AID 1088).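 Also: binding of Prmt1 protein to compounds spotted on small-molecule microarray slides.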 The settings on record: higher = more signal.
Assay [12] is described as follows: growth effects on S. cerevisiae YJM789 – YJM789 clinical isolate, OD600, 24 h, basal, primary screen (AID 1089).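 Also: growth of clinical yeast isolate S. cerevisiae YJM 789 seeded 1000 cells per well; test concentration not given here.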 The settings on record: higher = more signal, called active from +8 up or from −8 down.
The nature of assay [13]: S. pombe growth modifiers, basal conditions – strain 972, OD600, 24 h, no modulator, primary screen (AID 1090).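 Also: basal condition with compound alone and no growth modifier present; test concentration not given here.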 The settings on record: S. pombe 972 growth, higher = more signal, called active from +8 up or from −8 down.
Assay [14] can be described thus: budding yeast growth modifiers under rapamycin – strain BY4716, OD600, 96 h, primary screen (AID 1091). Also: test concentration not given here. The settings on record: S. cerevisiae BY4716 + rapamycin, higher = more signal, called active from +8 up or from −8 down.
The target in assay [15] is Torsin-1A-interacting protein 2 (Homo sapiens) (UniProt Q8NFQ8). Kind of assay: small molecules binding lysate-expressed LULL1 – cell lysate, human LULL1 lysate, 635/667 nm fluorescence, primary screen (AID 1092).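 Also: probe is lysate of COS7 cells overexpressing human LULL1; score merges per-feature 667 nm fluorescence with signal-to-noise.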 The settings on record: small-molecule microarray, hLULL1 lysate binding, 635 nm fluorescence; higher = more signal.
The nature of assay [16]: optical density change of DRC41 E. coli – strain DRC41, OD650, 24 h, E. coli filamentation project, primary screen (AID 1093).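 Also: MC1000 strain lacking acrAB efflux and sulA so SOS filamentation is blocked; test concentration not given here.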 The settings on record: E. coli DRC41 growth, higher = more signal, called active from +8 up or from −8 down.
Assay [17] can be described thus: probe aLefty2 binding to arrayed compounds – biochemical, biotinylated probe, 635/667 nm fluorescence, primary screen (AID 1094).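 Also: score merges spot fluorescence near 667 nm with spot signal-to-noise ratio.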 The settings on record: small-molecule microarray, higher = more signal.
Assay [18] concerns Noggin (protein binding on small-molecule microarray). Kind of assay: small molecules binding Noggin protein – biochemical, 635/667 nm fluorescence, primary screen (AID 1095).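 Also: score merges 667 nm feature fluorescence with signal to noise over triplicate slides.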 The settings on record: 635 nm fluorescence, higher = more signal.
Assay [19] has as its target Neurogenic locus notch homolog protein 3 (Homo sapiens) (UniProt Q9UM47). Kind of assay: small molecules binding NOTCH3 protein – biochemical, 635/667 nm fluorescence, primary screen (AID 1096). The following applies: small-molecule microarray, 635 nm fluorescence, higher = more signal.
Assay [20] in a line: probe aEGFR binding to arrayed compounds – biochemical, biotinylated probe, 635/667 nm fluorescence, primary screen (AID 1097).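 Also: probe is a biotinylated anti-EGFR antibody binding compounds printed on slides; score combines fluorescence near 667 nm and signal to noise of each spot.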 The following applies: small-molecule microarray, higher = more signal.

Calls of active or inactive are those of the source.

Sequence of Neurogenic locus notch homolog protein 3 (Homo sapiens) (Q9UM47 whole entry, looked up): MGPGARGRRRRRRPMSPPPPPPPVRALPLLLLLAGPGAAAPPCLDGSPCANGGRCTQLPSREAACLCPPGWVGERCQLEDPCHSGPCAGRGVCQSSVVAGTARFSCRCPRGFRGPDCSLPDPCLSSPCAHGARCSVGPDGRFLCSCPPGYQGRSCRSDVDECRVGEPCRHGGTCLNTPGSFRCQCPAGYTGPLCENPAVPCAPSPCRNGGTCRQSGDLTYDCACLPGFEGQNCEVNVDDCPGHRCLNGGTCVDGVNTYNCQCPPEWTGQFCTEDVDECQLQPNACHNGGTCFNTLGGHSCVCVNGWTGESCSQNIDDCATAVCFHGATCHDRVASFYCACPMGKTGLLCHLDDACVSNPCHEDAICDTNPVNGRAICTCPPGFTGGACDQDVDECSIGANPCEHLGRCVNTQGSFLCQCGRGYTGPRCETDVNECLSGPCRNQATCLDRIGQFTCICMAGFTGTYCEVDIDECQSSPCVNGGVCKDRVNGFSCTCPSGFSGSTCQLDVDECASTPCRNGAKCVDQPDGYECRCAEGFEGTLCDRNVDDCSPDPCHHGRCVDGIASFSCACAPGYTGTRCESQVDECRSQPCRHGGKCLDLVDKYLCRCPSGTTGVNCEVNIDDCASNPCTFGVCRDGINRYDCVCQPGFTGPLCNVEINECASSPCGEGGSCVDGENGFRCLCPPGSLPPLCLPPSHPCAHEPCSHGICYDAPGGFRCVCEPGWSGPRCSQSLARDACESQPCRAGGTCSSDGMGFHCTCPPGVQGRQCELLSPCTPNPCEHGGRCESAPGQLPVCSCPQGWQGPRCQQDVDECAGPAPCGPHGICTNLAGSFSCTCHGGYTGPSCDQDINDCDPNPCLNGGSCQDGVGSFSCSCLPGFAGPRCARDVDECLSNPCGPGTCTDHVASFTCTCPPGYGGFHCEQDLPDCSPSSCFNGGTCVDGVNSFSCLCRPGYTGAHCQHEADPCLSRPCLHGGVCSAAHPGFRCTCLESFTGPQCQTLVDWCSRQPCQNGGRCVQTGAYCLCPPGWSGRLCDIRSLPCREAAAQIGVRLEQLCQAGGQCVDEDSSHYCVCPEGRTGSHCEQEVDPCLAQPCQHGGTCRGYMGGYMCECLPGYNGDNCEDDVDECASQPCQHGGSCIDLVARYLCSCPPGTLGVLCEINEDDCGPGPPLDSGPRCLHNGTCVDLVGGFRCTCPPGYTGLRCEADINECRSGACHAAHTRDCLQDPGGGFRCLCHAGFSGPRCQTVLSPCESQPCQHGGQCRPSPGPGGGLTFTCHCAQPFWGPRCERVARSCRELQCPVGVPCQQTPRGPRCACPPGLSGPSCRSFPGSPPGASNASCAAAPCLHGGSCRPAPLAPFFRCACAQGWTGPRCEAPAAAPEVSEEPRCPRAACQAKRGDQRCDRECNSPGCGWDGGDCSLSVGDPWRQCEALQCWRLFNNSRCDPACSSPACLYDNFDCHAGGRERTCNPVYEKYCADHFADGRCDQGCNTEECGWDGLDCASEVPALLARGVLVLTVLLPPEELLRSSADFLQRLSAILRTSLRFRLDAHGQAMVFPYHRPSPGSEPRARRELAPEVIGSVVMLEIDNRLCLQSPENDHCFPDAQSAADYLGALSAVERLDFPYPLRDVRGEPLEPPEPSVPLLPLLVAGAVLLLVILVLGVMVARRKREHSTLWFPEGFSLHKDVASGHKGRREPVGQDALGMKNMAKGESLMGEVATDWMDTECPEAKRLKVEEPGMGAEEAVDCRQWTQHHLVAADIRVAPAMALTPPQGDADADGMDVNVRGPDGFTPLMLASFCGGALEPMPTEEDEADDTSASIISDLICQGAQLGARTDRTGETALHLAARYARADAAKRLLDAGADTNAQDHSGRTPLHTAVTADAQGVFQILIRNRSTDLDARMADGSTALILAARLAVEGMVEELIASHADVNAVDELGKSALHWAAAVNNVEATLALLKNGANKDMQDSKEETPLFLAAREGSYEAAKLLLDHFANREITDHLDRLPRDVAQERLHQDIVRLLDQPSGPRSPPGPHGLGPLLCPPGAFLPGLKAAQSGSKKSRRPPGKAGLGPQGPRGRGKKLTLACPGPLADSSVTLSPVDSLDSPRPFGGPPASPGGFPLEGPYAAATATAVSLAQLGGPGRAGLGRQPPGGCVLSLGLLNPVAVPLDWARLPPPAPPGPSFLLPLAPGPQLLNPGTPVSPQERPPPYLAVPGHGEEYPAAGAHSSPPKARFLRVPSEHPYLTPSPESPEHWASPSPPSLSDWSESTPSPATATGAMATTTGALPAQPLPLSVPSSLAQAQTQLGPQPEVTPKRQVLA

For the molecule `COC(=O)c1ccc([C@H](NC(=O)c2ccco2)[C@]2(C)C[C@H]2C2CCCCC2)cc1`, the composite z-score is 0.685 in [1]; -0.462 in [2]; -0.0301 in [3]; -0.11 in assay [4]; 0.329 in [5]; 1.12 in assay [6]. For the same molecule, the composite z-score was -0.808 in [7]; 0.488 in assay [9]; 2.5 in assay [10]; -1.67 in assay [11]; 1.45 in assay [15]; -0.0986 in [17]. Moreover, the composite z-score in [18] is -0.586; in [19], -0.436; in assay [20], -0.192. Further, the z-score in assay [8] is -0.622 (inactive); in assay [12], 0.0339 (inactive); in assay [13], 0.17 (inactive); in assay [14], 0.605 (inactive); in [16] it was -1.49 (inactive).
`COCCOC(=O)N1C(=O)[C@@]2(c3cc(C#CC4(O)CCCCCC4)ccc31)[C@H](c1ccc(O)cc1)N1[C@H](c3ccccc3)[C@H](c3ccccc3)OC(=O)[C@H]1[C@@H]2C(=O)NC[C@H](O)c1ccccc1`: the composite z-score in [1] was -0.116; in [2] it was 0.556; in assay [3], -0.126; in assay [4] it was 0.666; in assay [5], 1.29; in assay [6] it was 0.463. The composite z-score in [7] came out at 1.02; in assay [9], 0.538; in [10], 0.176; in assay [11] it was 1.55; in [15] it was 1.18; in assay [17], 0.332. Moreover, the figures for the composite z-score in assay [18], in assay [19] and in [20] were 1.78, 1.06 and 0.22, respectively. Moreover, the z-score in [8] is 0.69 (inactive); in assay [12], 0.0316 (inactive); in assay [13] it was -0.312 (inactive); in assay [14] it was 0.939 (inactive); in assay [16], -0.639 (inactive).
Turning to `COCCCNC(=O)[C@]1(CCS(=O)(=O)c2ccccc2)N=C(c2ccc(OCCCO)cc2)O[C@@H]1c1ccccc1CN=[N+]=[N-]`, the composite z-score worked out at 0.688 in [1]; 1.32 in assay [2]; 0.418 in [3]; 0.948 in assay [4]; 1.63 in [5]; 1.79 in [6]. Further, the composite z-score in assay [7] was 1.14; in [9] it was 1.44; in [10], -0.0518; in assay [11] it was 1.55; in [15], 3.47; in assay [17] it was 0.417. Besides, the composite z-score came out at 0.896 in [18], 1.02 in [19] and 0.455 in assay [20]. Besides, the z-score is 0.174 (inactive) in [8]; 1.52 (inactive) in assay [12]; 0.971 (inactive) in assay [13]; 2.59 (inactive) in assay [14]; 0.773 (inactive) in assay [16].
In the case of `CN(C)CCCNC(=O)[C@@H]1c2ccccc2C(=O)N(Cc2ccccc2Cl)[C@H]1c1ccc(CO)cc1`, the composite z-score in [1] is -0.126; in assay [2], 0.542; in assay [3] it was -0.19; in [4], 0.069; in [5], -0.243; in [6], 0.261. Besides, the composite z-score in assay [7] is -0.0724; in assay [9], -0.177; in assay [10], -0.19; in assay [11] it was 0.226; in assay [15], 2.25; in [17], -0.295. Also, the composite z-score in assay [18] was -0.611; in [19] it was -0.247; in [20] it was 0.0733. Further, the z-score in assay [8] was -1.96 (inactive); in [12], -0.34 (inactive); in assay [13], -1.32 (inactive); in assay [14], -1.04 (inactive); in assay [16], 0.596 (inactive).
On to `C=CCC(OC(C)=O)[C@@H]1[C@@H](N(Cc2ccc(-c3ccccc3)cc2)C(=O)Cc2ccc(F)cc2)c2cc(OCCCO)ccc2N1C(=O)Cc1ccc(OC)cc1` (stereo not given in full), for which the composite z-score in [1] was -0.134; in assay [2], 0.132; in [3], -0.172; in assay [4], 0.295; in assay [5], -0.437; in assay [6] it was 0.0936. Moreover, the composite z-score is -0.438 in assay [7]; 0.121 in assay [9]; -0.175 in assay [10]; -0.712 in assay [11]; 0.311 in [15]; 0.0731 in assay [17]. For the same molecule, the composite z-score in assay [18] is -0.128; in [19], -0.241; in [20] it was -0.204. Moreover, the z-score in assay [8] is -0.528 (inactive); in [12] it was 0.111 (inactive); in [13] it was 0.278 (inactive); in assay [14], -0.0946 (inactive); in assay [16], 0.245 (inactive).
